Where “and” joins values, the source holds several entries; their conditions need not be identical. Equal values may be shown once. Out of some 240,000 compounds screened, about 1,300 (0.54%) were called active. Where a call stands in place of a potency, no number is given. Inconclusive results (about 1%) are left out. The call rests on the fitted dose curve; in most records, active means well fitted inhibition curve with a large enough effect; inconclusive means small, poorly fitted or top-dose-only effect; inactive means flat fitted curve, though single readings scatter. For the sample, actives were picked, then their nearest neighbours and some compounds at random. Some compounds were tested as several samples or in several runs, with calls that do not always agree.
Potency means the concentration at half of the fitted maximal effect.

For the experiment, the target named is ATP-dependent DNA helicase Q1 (Homo sapiens) (UniProt P46063). In words: qHTS Assay for Inhibitors of RecQ-Like Dna Helicase 1 (RECQ1). Further: nearly all actives have a fitted effect of over 30% in size. The following applies: RECQ1 DNA unwinding, red fluorescence kinetic read; series mostly up to 57.3 µM. The source says: Survival of cells and the faithful propagation of the genome depend on elaborate mechanisms of detecting and repairing DNA damage. Treatment of advanced cancer relies on radiation therapy or chemotherapy, which kill cancer cells by causing extensive DNA damage. It is often found, that cancer cells develop resistance to therapy through enhanced activity of DNA repair functions; this has led to an increased interest in developing drugs that interfere with DNA repair, which could sensitize cancer cells to conventional therapy.
ATP-dependent DNA helicase Q1 (Homo sapiens), sequence (P46063 whole entry, looked up): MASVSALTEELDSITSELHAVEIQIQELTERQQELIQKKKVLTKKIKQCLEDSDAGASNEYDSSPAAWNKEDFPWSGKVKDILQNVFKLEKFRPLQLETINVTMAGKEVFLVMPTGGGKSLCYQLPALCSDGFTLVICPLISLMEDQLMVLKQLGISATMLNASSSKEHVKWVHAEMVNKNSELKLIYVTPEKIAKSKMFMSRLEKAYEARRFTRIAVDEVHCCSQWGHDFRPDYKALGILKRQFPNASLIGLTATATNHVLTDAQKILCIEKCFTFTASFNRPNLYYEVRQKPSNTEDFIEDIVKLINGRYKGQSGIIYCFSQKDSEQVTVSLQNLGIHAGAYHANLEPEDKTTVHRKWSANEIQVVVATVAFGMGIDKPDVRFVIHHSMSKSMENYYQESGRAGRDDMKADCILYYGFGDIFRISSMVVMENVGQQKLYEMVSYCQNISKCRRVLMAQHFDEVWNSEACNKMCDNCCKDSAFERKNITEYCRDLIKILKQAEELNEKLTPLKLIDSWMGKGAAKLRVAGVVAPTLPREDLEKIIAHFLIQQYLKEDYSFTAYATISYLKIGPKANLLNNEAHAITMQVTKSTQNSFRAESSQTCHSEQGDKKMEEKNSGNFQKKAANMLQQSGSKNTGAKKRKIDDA
This validation qHTS assay pertains to human RECQ1, which is important in resolving abnormal DNA structures formed during replication or homologous recombination. Shutting down the expression of RECQ1 leads to chromosomal instability and higher radiation sensitivity in cultured cells.
The validation assay was a fluorescence quenching based kinetic qHTS for RECQ1 Helicase DNA unwinding. The activity was measured as ATP-dependent separation of a 20-bp DNA duplex extended by 30-nt single-stranded tails (forked duplex). The forked DNA substrate was tagged with rhodamine fluorophore (carboxytetramethyl rhodamine, TAMRA) and BHQ-2 (Black Hole Quencher 2) dark quencher. Strand separation results in an increase in the fluorescence of TAMRA (excitation 525 nm, emission 598 nm). This substrate construct operates in a red-shifted region where very few compound library members have been noted to fluoresce (PubChem AIDs 593 and 594). An additional feature of the assay is the inclusion of 2.5 ug/ml poly (dIdC), to reduce interference by compounds such as DNA intercalators, a major source of false inhibitors.
Opher Gileadi, Structural Genomics Consortium, University of Oxford
Screening Center PI: Austin, C.P.
Screening Center: NIH Chemical Genomics Center [NCGC]
Three uL of reaction buffer (25 mM Tris-HCl (pH 8.0), 5 mM NaCl, 2 mM MgCl2, 1mM DTT, 0.01% Tween- 20, and 2.5 ug/ml poly(dI-dC), including enzyme (50 nM RECQ1T1), were dispensed into a 1536-well Greiner black assay plate via solenoid-valve based nanoliter dispensers. Compounds (23 nl each in columns 5-48) and control (23 nl each in column 2 as dose-response) were transferred via a Kalypsys pintool equipped with a 1536-pin array. The plates were incubated for 15 min at room temperature, and then 1 ul of substrates (200 nM DNA and 2 mM ATP, final concentrations) was added to start the reaction. The plate was transferred into a ViewLux high-throughput CCD imager where the reaction progress was measured in a discontinuous kinetic mode (two reads spaced 2 hours apart, with intermediate room temperature incubation of the covered assay plate) by using standard red-fluorescence optics (excitation filter 525 nm, emission filter 598 nm). Enzyme-free and vehicle (DMSO) controls were included for signal normalization.
Consider `O=C1NC(=O)N(CCc2ccc(F)cc2)C(=O)/C1=C/C=C/c1ccccc1`, for which the Potency entry was “inactive”. For `O=C1NC(=O)N(Cc2ccco2)C(=O)/C1=C\c1ccc(-c2ccc(F)cc2)o1`, the Potency is 25.1 µM (active). As for `CC(C)CC(C)Nc1ccc(Nc2ccccc2)cc1` (stereo unspecified), the Potency result was “inactive”.

`N#CC(C#N)=Cc1cc(O)c(O)c([N+](=O)[O-])c1`: the Potency is 31.6 µM (active). For the compound `CCN(CC)c1nc(C)cc(OP(=S)(OC)OC)n1`, the Potency entry was “inactive”. In the case of `O=C1CC(=O)N(Cc2ccccc2)C(=O)N1CCCCCCN1C(=O)CC(=O)N(Cc2ccccc2)C1=O`, the Potency is 7.94 µM (active). Take `CC(C)(C)c1ccc(CN2C(=O)CN=C(c3ccccc3)c3ccccc32)cc1`: the Potency entry was “inactive”. Turning to `O=C(CN1CCCC1=O)NCCc1ccccc1`, the Potency result was “inactive”. As for `CO[C@H]1[C@@H](O)[C@@H](C)O[C@H](O[C@H]2[C@H](Oc3cccc4c(O)c5c(=O)oc6ccc(C)c7c(=O)oc(c34)c5c67)O[C@H](C)[C@H](O)[C@@H]2O)[C@@H]1O`, the Potency entry is “inactive”.

For `COc1cccc(N2C(=O)NC(=O)/C(=C\c3ccc([N+](=O)[O-])s3)C2=O)c1`, the Potency was 22.4 µM (active).

Turning to `Cc1c(C(=O)O)cccc1-n1c(C)cc(/C=C2\C(=O)NC(=O)N(c3ccc4c(c3)OCO4)C2=O)c1C`, the Potency result was “inactive”. For the compound `CCCCCCCCCCCCN=C(N)N`, the Potency entry was “inactive”. `CCCN(C/C=C/I)C1CCc2ccc(O)cc2C1` (stereo unspecified): the Potency entry was “inactive”. The same measure, in the same setting: next, `ClCCBr`: “inactive”; `CC(C)(Cc1c[nH]c2ccc(Cl)cc12)NCCOc1ccccc1OCC1CC1`: “inactive”. Take `CC(=O)[O][Sn]([c]1ccccc1)([c]1ccccc1)[c]1ccccc1`: the Potency entry is “inactive”. On to `CN(C)C[C@H]1CCCC[C@]1(O)c1cccc(O)c1`, for which the Potency result was “inactive”. In the case of `O=C(OCC1O[C@@H](OC(=O)c2cc(O)c(O)c(O)c2)[C@@H](OC(=O)c2cc(O)c(O)c(O)c2)[C@@H](OC(=O)c2cc(O)c(O)c(O)c2)[C@@H]1OC(=O)c1cc(O)c(O)c(O)c1)c1cc(O)c(O)c(O)c1` (stereo partly specified), the Potency is 0.112 µM (active). As to `C=CCN1CCC2(C)c3cc(O)ccc3CC1[C@@H]2C` (stereo partly specified), the Potency entry is “inactive”. Regarding `CC(C)(C)C(O)(CCc1ccc(Cl)cc1)Cn1cncn1` (stereo unspecified), the Potency result was “inactive”. Consider `O=C1CCc2cccc3c2N1CC3`, for which the Potency result is “inactive”.

On to `C[C@@H]1C[C@H]2CC[C@H](O2)[C@H](C)C(=O)O[C@@H](C)C[C@@H]2CC[C@@H](O2)[C@@H](C)C(=O)O[C@H](C)C[C@H]2CC[C@H](O2)[C@H](C)C(=O)O[C@@H](C)C[C@@H]2CC[C@@H](O2)[C@@H](C)C(=O)O1`, for which the Potency entry was “inactive”. Take `Nc1ccc(-c2ccc(N)c(N)c2)cc1N`: the Potency result was “inactive”. Take `CC[C@]1(O)C(=O)OCc2c1cc1n(c2=O)Cc2cc3ccccc3nc2-1`: the Potency result is “inactive”. Take `CC[N+](C)(CC)CCC[n+]1c(-c2ccccc2)c2cc(N)ccc2c2ccc(N)cc21`: the Potency is 11.2 µM (active) and 35.5 µM (active). Take `C[C@H]1C/C=C/[C@@H]2[C@@H]3O[C@]3(C)[C@@H](C)[C@H]3[C@H](Cc4ccccc4)NC(=O)[C@]32OC(=O)O/C=C/[C@](C)(O)C1=O`: the Potency entry is “inactive”. For `CN(C)[C@@H]1C(=O)C(C(N)=O)=C(O)[C@@]2(O)C(=O)C3=C(O)c4c(O)cccc4[C@@](C)(O)C3CC12` (stereo partly specified), the Potency result was “inactive”. Still for that read-out and setting: next, `N#CCCCl`: “inactive”. Consider `N#Cc1cc(Br)c(O)c(Br)c1`, for which the Potency entry was “inactive”. Regarding `CCCCC#N`, the Potency result was “inactive”.

In the case of `CC(C)(c1ccc(OC[C@@H]2CO2)cc1)c1ccc(OC[C@H]2CO2)cc1`, the Potency entry was “inactive”. With `CO[C@@H]1C[C@@H](C[C@H]2CC[C@H](C)[C@@H]([C@@H](C)C(=O)O)O2)O[C@]2(O[C@](C)([C@H]3CC[C@@](C)(C4OC([C@H]5O[C@@](O)(CO)[C@H](C)C[C@@H]5C)C[C@@H]4C)O3)C[C@H]2C)[C@@H]1C` (stereo partly specified), the Potency result is “inactive”. As for `C[C@]12O[C@H](C[C@@]1(O)C(=O)O)n1c3ccccc3c3c4c(c5c6ccccc6n2c5c31)CNC4=O`, the Potency entry is “inactive”.

For the compound `CN[C@@H]1C[C@H]2O[C@@](C)([C@@H]1OC)n1c3ccccc3c3c4c(c5c6ccccc6n2c5c31)C(=O)NC4`, the Potency was 35.5 µM (active) and the outcome was “inactive [at 11.5 µM]”. As for `COc1ccc2[nH]cc(CCNCc3ccc(Br)cc3)c2c1`, the Potency result was “inactive”.

For the origin of these results see PubChem BioAssay AID2549 (National Center for Advancing Translational Sciences (NCATS), 2010).
